Assay results from paper PMC5540273 (PLoS ONE, 2017).

How the values were obtained:
Conditions in all cases: concentration: 1 μM, replicates: in singlicate; n = 1
BIKE = tested on: T1, BIKE
T1 construct: gene BMP2K

BLK = tested on: BLK
BMPR1A = tested on: BMPR1A
BMPR1B = tested on: BMPR1B
BMPR2 = tested on: BMPR2
BMX = tested on: BMX
BRAF = tested on: BRAF
BRK = tested on: T2, BRK
T2 construct: gene PTK6

BRSK1 = tested on: BRSK1
BRSK2 = tested on: BRSK2
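Further: KINOMEscan kinase panel screen.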

Compound | %Inh (BIKE) | %Inh (BLK) | %Inh (BMPR1A) | %Inh (BMPR1B) | %Inh (BMPR2) | %Inh (BMX) | %Inh (BRAF) | %Inh (BRK) | %Inh (BRSK1) | %Inh (BRSK2)
O=C(Nc1n[nH]c2nc(-c3cccs3)c(Br)cc12)C1CC1 [SB-735297] | 26% | 0% | 0% | 0% | 26% | 9% | 0% | 0% | 66% | 53%
CC(C)c1ccc(O)cc1Nc1ccnc2ccc(C(F)(F)F)cc12 [GW482059] | 13% | 30% | 0% | 0% | 0% | 0% | 0% | 0% | 1% | 5%
CCc1ccc(-c2ccc3c(c2)-c2n[nH]cc2S(=O)(=O)N3C)cc1 | 12% | 9% | 0% | 0% | 0% | 0% | 0% | 0% | 0% | 4%
COc1cccc(NC(=O)Nc2ccc(C)c(-c3ccc(C(=O)Nc4ccncc4)cc3)c2)c1 [GSK1398474] | 26% | 40% | 0% | 0% | 0% | 18% | 30% | 0% | 12% | 96.2%
O=C1NC(=O)C(c2ccc(Cl)cc2)=C1Nc1ccc(O)cc1 [SB-340867] | 4% | 0% | 0% | 0% | 0% | 21% | 0% | 0% | 0% | 0%
